Screening data as filed in PubChem BioAssay.
Shown is part of a subset that was picked to be rich in hits.
ALR inh: blocks human ALR sulfhydryl oxidase activity | 3.8% of 290,000 active | inhibition, % (no concentration beside the values) | P55789 | purified ALR, DTT oxidation, H2O2 HRP-luminol luminescence;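 active = mean replicate inhibition above about 79%, with every replicate also reaching it, limit read from the data; inconclusive = only one of the two criteria met; inactive = mean below limit and not every replicate reaching it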
GC-B act: GC-B (human) receptor activation; HEK293-GC-B cells, CNP EC30, cGMP TR-FRET; 0% at EC30 CNP, 100% saturating CNP; activation, % at 10 µM; 0.11% of 370,000 active; P20594;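 active = activation at 10 µM reaching about 35% in either raw or pattern-adjusted values, limit read from the data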
GC-A act: GC-A (human) enzyme activation | 0.14% of 370,000 active | P16066 | activation, % at 10 µM | HEK293 GC-A cells, cGMP TR-FRET, EC30 ANP; 0% at EC30 ANP, 100% saturating ANP | AID 1671463; in the data active = activation above about 40%
HDAC3 inhib: human HDAC3 inhibition; O15379; recombinant HDAC3, fluorogenic peptide/trypsin coupled, fluorescence; inhibition, % at 8.3 µM; 0.15% of 320,000 active; AID 2718; in the data active = inhibition above about 26%, passing the limit was not always enough; inconclusive = no clear call, values can overlap the other calls
Each line names hits and unclear results; the compound was inactive in the other large screens.

Cc1ccc(C)c(-c2nc3cc(N)ccc3o2)c1	ALR inh 99
Cn1c(=S)[nH]c2ccccc21	ALR inh 84
COc1cc(/C=N/Nc2nc3ccccc3[nH]2)ccc1O	ALR inh 99.8
O=c1cc(-c2ccccc2)oc2cc(O)c(O)c(O)c12	none (no result: ALR inh, HDAC3 inhib)
COCc1c(C(=O)N2CCN(Cc3nc4ccccc4s3)CC2)oc2ccccc12	none
Oc1ccc(C2N=C(c3ccccc3)NC(c3ccccc3)=N2)cc1	GC-B act 34 (no result: ALR inh)
Cc1ccc(NC(=S)NNC(=O)c2cccc([N+](=O)[O-])c2)cc1Cl	ALR inh 87.8
O=C(O)CCc1ccc(-c2cccs2)n1CCC(=O)O	none
CC(C)C[C@H]1CN([C@@H](Cc2ccccc2)CN2CCC[C@H]2CN2C(=O)C(=O)NC[C@@H]2Cc2ccc(O)cc2)C(=O)C(=O)N1CC1CCCCC1	none (no result: ALR inh, HDAC3 inhib)
CN(C)C=Nc1nc2c(Br)ccc(Br)c2cc1C(=O)NCC(C)(C)C	GC-A act 48 (no result: ALR inh, HDAC3 inhib)
COc1ccc(NC(=O)C2CCN(C(=O)c3cccs3)CC2)cc1	none
COCCN1C[C@@H](CO)O[C@@H](n2cnc3c(NCC(C)C)ncnc32)C1	none (no result: ALR inh, HDAC3 inhib)
COc1cccc(C2NC(=O)c3sc(=S)n(-c4ccccc4)c3N2)c1 (centres undefined)	ALR inh 97
OCCNc1nc(Nc2cccc(O)c2)nc2ccccc12	ALR inh 95
Cc1nc2c3ccccc3nc(NNC(=O)CCC(=O)N3CCN(c4ccc(F)cc4)CC3)n2n1	ALR inh 89.7
CC(=O)c1ccc(NC(=O)CSc2ccc(-c3sc(C)nc3C)nn2)cc1	ALR inh 99.2 (no result: HDAC3 inhib)
O=S(=O)(c1ccc(Cl)s1)N1CCCc2cccc(O)c21	ALR inh 98.8
CCc1cccc(C)c1NC(=O)CSc1nc(C)c(C)o1	HDAC3 inhib inconclusive
COc1ccc(NCc2nnc(SCC(=O)Nc3ccccc3OC)o2)cc1	none
S=C(c1ccc(-c2cccc(Cl)c2)o1)N1CCCCC1	none
Cc1nc2ccc(S(=O)(=O)NCC(=O)N(C)Cc3ccccc3)cc2s1	ALR inh 98.9 (no result: GC-B act, GC-A act)
CC(=O)Nc1ccc(NC(=S)NC(=O)C2CCCC2)cc1	none
Cc1c([N+](=O)[O-])cnc(Sc2ccccc2)c1[N+](=O)[O-]	ALR inh 99
CCn1nc(C)cc1Nc1ccccc1	none
CCn1c(O)c(/C=N/n2cnnc2)sc1=S	ALR inh 98
Cc1cc(Oc2cccnc2)ccc1NC(=O)Cc1c(C)[nH]c2ccccc12	none (no result: ALR inh, HDAC3 inhib)
COc1cc(/C=N/n2c(-c3ccccc3)n[nH]c2=S)ccc1O	ALR inh 98.8
CCc1nnc(NC(=O)CSc2sc3c(O)cc(=O)[nH]c3c2C#N)s1	ALR inh 98.4
COc1ccc(NCc2nc3ccccc3n2C)cc1	ALR inh 98.0
CC(C)Oc1ccc(C(=O)Nc2ccccc2N2CCCC2)cc1	ALR inh 98, HDAC3 inhib inconclusive
Nc1ccn([C@@H]2O[C@H](C(=O)N3CCN(C(=O)C(F)(F)F)CC3)[C@@H](O)[C@H]2O)c(=O)n1	none (no result: ALR inh, HDAC3 inhib)
CC(Oc1ccccc1)C(=O)N1CCN=C1SCc1ccc(F)cc1 (centres undefined)	ALR inh 96
CCN(CC)c1ccc(NC(=O)CSc2ccsc2[N+](=O)[O-])c(C)c1	ALR inh 93
Cc1[nH]nc(SCC(=O)N(C)c2ccccc2)c1[N+](=O)[O-]	none
COC(=O)[C@]12C[C@H](CC(=O)N3CCN(C(=O)c4ccco4)CC3)C(=O)N(Cc3ccccc3)C1=C[C@H](C1CCCC1)O[C@@H]2C	none (no result: ALR inh, HDAC3 inhib)
C=Cc1ccc(CSc2cc(C)nc3nc(C)nn23)cc1	HDAC3 inhib 31.1 (no result: ALR inh)
COc1ccccc1C(=O)N1CCCC(C)(C(=O)NS(=O)(=O)C2CC2)C1 (centres undefined)	none (no result: ALR inh, HDAC3 inhib)
COc1ccc(N2CCN(C(CNC(=O)c3ccco3)c3cccnc3)CC2)cc1 (centres undefined)	ALR inh 89.0
O=C(CN1CCN(C(=O)CNC(=O)c2ccc(-c3ccccc3)cc2)CC1)Nc1ccccc1Cl	none (no result: ALR inh, HDAC3 inhib)
CC(C)c1ccc(NC2CCCN(C(=O)c3cnn(C(C)C)c3)C2)cc1 (centres undefined)	none (no result: ALR inh)
N#CCCN1CCN(C(=S)c2ccc(-c3cccc(Cl)c3)o2)CC1	GC-B act 72.7
Cc1cccc(C(=O)NC(=S)Nc2ccccc2C(=O)O)c1	ALR inh 98.7
O=C1CC(N2CCCCCC2)C(=O)N1c1ccc2c(c1)OCO2 (centres undefined)	none
CCOc1cc(/C=C2/C(=O)NN(c3cccc(Cl)c3)C2=O)ccc1O	ALR inh 98
Cc1ccccc1OCCCC(=O)Nc1nccs1	ALR inh 94
COc1ccc(S(=O)(=O)NCCc2nnc3ccc(SCC(=O)Nc4nc(C)cs4)nn23)cc1	ALR inh 89
Cc1nc2ccc(N)cc2s1	ALR inh 98.8
CN1c2ccccc2C(O)=C(C(=S)Nc2ccc(F)c(Cl)c2)S1(=O)=O	ALR inh 96
CC(C)NC(=O)c1cccc(NC(=O)CC2SC(N3CCCCC3)=NC2=O)c1 (centres undefined)	none (no result: ALR inh, HDAC3 inhib)
Cc1ccc(Nc2nc(N/N=C/c3c[nH]c4ccccc34)nc(N3CCOCC3)n2)cc1	HDAC3 inhib 26
Cc1cc(-c2nnc(SCC(=O)NC3CCCC3)o2)no1	none
Cc1cc(N2CCN(CC(C)(C)O)C[C@H]2C)ccc1N1CCN(Cc2ccccc2)[C@@H](C)C1	none (no result: ALR inh, HDAC3 inhib)
COc1cc([N+](=O)[O-])ccc1NC(=S)NNC(=O)CCC(=O)Nc1ccccc1Cl	none
C/C(=N\NC(=O)Cc1ccc(Cl)cc1)c1ccccc1O	none
CCOC(=O)C1=C(N)Oc2cc(O)ccc2C1c1ccccc1 (centres undefined)	none
CCOC(=O)c1ccccc1NC(=O)CSc1nc2ccccc2n1CC(=O)N1CCCC1	none
Cc1cc(C)c2c(=O)n3c(nc2c1)C(CC(C)C)NC(=O)c1cccnc1-3 (centres undefined)	none (no result: ALR inh, HDAC3 inhib)
Cc1ccc(S(=O)(=O)N2CCC(C(=O)Nc3nnc(C)s3)CC2)cc1	none (no result: ALR inh)
Cc1nc2ccc(-c3ccccc3)cc2o1	ALR inh 96
CCc1nn2c(=O)cc(CSCC(=O)Nc3ccccc3F)nc2s1	ALR inh 99.2 (no result: GC-B act, GC-A act, HDAC3 inhib)
O=C(Nc1ccccc1N1CCCCC1)c1ccccc1F	none
O=c1c2ccccc2ncn1-c1ccc(Br)cc1[N+](=O)[O-]	none
Cc1nn(-c2ccccn2)c2c1C(=O)CC(C)(C)C2Br (centres undefined)	none (no result: HDAC3 inhib)
COc1ccc(CCN2CC(C(=O)NCCc3ccccc3C)CCC2=O)cc1 (centres undefined)	none (no result: HDAC3 inhib)
